Most compounds without a hit are left out; they make up all but 1.1% or so of the library.
Mtb UGM inh – Mtb UDP-galactopyranose mutase inhibition. P9WIQ1. purified UGM, fluorescence polarization probe displacement. inhibition, % at 10 µM. 320,000 compounds, 0.06% hits; in the data active means inhibition above about 10%, passing the limit was not always enough; inconclusive means no clear call, values can overlap the other calls
Target sequence (P9WIQ1 whole entry, looked up): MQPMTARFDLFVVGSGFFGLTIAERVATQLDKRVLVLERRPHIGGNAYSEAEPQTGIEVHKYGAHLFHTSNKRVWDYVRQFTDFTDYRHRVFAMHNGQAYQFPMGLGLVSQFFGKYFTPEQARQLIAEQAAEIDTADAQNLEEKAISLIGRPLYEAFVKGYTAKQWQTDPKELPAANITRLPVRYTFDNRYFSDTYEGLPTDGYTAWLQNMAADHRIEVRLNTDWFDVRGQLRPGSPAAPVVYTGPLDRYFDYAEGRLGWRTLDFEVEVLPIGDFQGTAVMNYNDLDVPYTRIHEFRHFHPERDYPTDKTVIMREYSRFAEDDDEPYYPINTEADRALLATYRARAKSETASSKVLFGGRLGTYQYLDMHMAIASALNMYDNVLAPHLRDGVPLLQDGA
Mtb bLac sens – beta-lactam sensitization of Mtb H37Rv; 330,000 compounds, 0.27% hits; M. tuberculosis H37Rv growth with meropenem, percent inhibition; AID 434955; inhibition, % at 25 µM;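 further: growth measured after seven days incubation then overnight dye step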
RecA intein inh – Mtb RecA intein splicing inhibition. P9WHJ3. cell-free RecA intein splicing, fluorescence. 290,000 compounds, 0.75% hits. AID 2221. inhibition, % (concentration not given with the values); in the data active means inhibition above about 30%; inconclusive means no clear call, values can overlap the other calls
SSB-PriA inh – blocks PriA binding to SSB C-terminal tail; AlphaScreen SSBct-PriA binding, biotinylated peptide; inhibition, % at 33 µM; 430,000 compounds, 0.6% hits; AID 1272365; in the data active means inhibition mostly above about 37%, no sharp cut-off; inactive means mostly below about 20%
Rv3671c protease – Rv3671c (M. tuberculosis) protease inhibition; P9WHR9; inhibition, % at 5.96 µM; 320,000 compounds, 0.048% hits; AID 2606; in the data active means inhibition above about 38%;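 further: extracellular domain of Rv3671c used as enzyme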
GFP chromo cs – counter-screen GFP chromophore formation inhibition; shares compounds with RecA intein inh; cell-free GFP chromophore formation, fluorescence; EC50, µM; 2,100 compounds, 83% hits
Numbers stand for hits; n = inactive; u = inconclusive; x = no result given. Unless noted, how the calls were made is not given here.

SMILES	Mtb UGM inh	Mtb bLac sens	RecA intein inh	SSB-PriA inh	Rv3671c protease	GFP chromo cs
CCCNC(=O)c1nnsc1S(=O)c1ccc(Cl)cc1 (stereo unspecified)	x	x	55	n	x	39
CCOC(=O)CC1=NN(c2ccccc2)C(=O)/C1=C\c1ccc(OC)cc1OC	n	n	47	n	n	0.41
CC1=NNC(=O)C1C(c1ccc(F)cc1)C(C#N)C#N (stereo unspecified)	n	n	85.3	n	n	16.6
O=C(Nc1ccc(Cl)c(Cl)c1)Nc1ccccc1NS(=O)(=O)c1cccs1	n	n	31.5	n	n	n
Cc1ccc(C2C(C#N)=C(N)Oc3n[nH]c(-c4cccnc4)c32)o1 (stereo unspecified)	n	n	53.0	n	n	37.9
O=C(CS(=O)(=O)c1ccccc1)Nc1nnc(-c2ccco2)o1	x	x	x	n	x	x
CCOc1cc(/C=C(\C#N)C(=O)Nc2cccc(C(=O)O)c2)cc(Br)c1OC(=O)c1ccc(OC)cc1	n	n	37.6	n	n	20.8
CCOc1cc(/C=C(\C#N)C(=O)Nc2cccc(C(=O)O)c2)ccc1OCc1ccccc1Cl	n	n	x	n	n	x
Cc1cc(NC(=O)CN2CCc3nc(NC(=O)c4ccsc4)sc3C2)no1	x	x	x	n	x	x
COC(=O)CC1(c2cccc3ccccc23)C(=O)c2ccccc2C1=O	n	n	41.9	n	n	6.58
O=C(CSCc1ccccc1)NCC[C@H](O)c1ccsc1	x	x	x	n	x	x
COc1cc2c(cc1OC)-c1c(OC)c(OC)cc3c1C(C2)N(C)CC3 (stereo unspecified)	n	n	71	n	n	4.3
CN(C1=C(NC(=O)c2ccccc2)C(=O)c2ccccc2C1=O)C1CCS(=O)(=O)C1 (stereo unspecified)	n	n	93	x	n	2.7
Cn1nc(-c2ccc(Cl)cc2)nc2c(=O)n(C)c(=O)nc1-2	n	u	94.4	x	n	0.365
CC(=O)N1CCC2(CC1)C(C#N)=C(N)Oc1c2sc2nc(C)cc(C)c12	n	n	n	n	n	x
COc1nn(C)cc1C(=O)NCCn1nc(C(F)(F)F)n(C)c1=O	x	x	x	n	x	x
CC(C)(C)CC(C)(C)NC(=S)Nc1ccc2nc(-c3ccccn3)c(-c3ccccn3)nc2c1	n	n	n	n	n	x
COc1ccc(-c2nnc(Sc3nc4ccccc4o3)c3ccccc23)cc1	n	n	53.3	n	n	1.52
COC(=O)c1cccc(Nc2nn3c(=O)c4ccc(F)cc4nc3s2)c1	x	x	x	n	x	x
Oc1ccc(CNc2cccc(F)c2)c2cccnc12	x	x	x	n	x	x
CC(=NNC(=O)c1ccc2c(c1)OCO2)c1ccc(NS(C)(=O)=O)cc1	x	x	x	n	x	x
COc1ccc(NC(=O)/C(C#N)=C/c2ccc[nH]2)c(OC)c1	n	n	n	n	n	x
O=C(CCc1c(Cl)cccc1Cl)NCc1cccnc1-c1ccsc1	x	x	x	n	x	x
CN1CCN(C2=C(Cl)C(=O)N(c3ccc(Cl)c(Cl)c3)C2=O)CC1	n	n	67.9	n	n	2.29
COc1ccc(NC(=S)Nc2ccc3nsnc3c2)cc1	n	n	40.2	n	n	n
SMILES	Mtb UGM inh	Mtb bLac sens	RecA intein inh	SSB-PriA inh	Rv3671c protease	GFP chromo cs
COC(=O)c1ccc(NC(=O)c2nc(S(C)(=O)=O)ncc2Cl)cc1	x	x	x	n	x	x
O=C1CN(C(=O)c2csc(Nc3cccc(Cl)c3)n2)CCN1	x	x	x	n	x	x
CCOC(=O)c1ccc(C[C@@H]2S/C(=C(/C#N)C(N)=O)N(c3ccccc3C)C2=O)cc1	x	x	x	n	x	x
CN(C)CCSc1nnc2[nH]c3ccccc3c2n1	n	n	32	n	n	9.4
O=C(c1ccccc1)c1ccc(CNC(=O)C2CC2)s1	x	x	x	n	x	x
CC(=O)Nc1ccc(S(=O)(=O)NC2=C(N3CCN(c4ccc(F)cc4)CC3)C(=O)c3ccccc3C2=O)cc1	n	n	45	n	n	26
COc1ccc(C(c2c(C)[nH][nH]c2=O)c2c(C)[nH][nH]c2=O)cc1Br	n	n	98	n	n	0.59
Cc1ccc(NC2=C/C(=N\S(=O)(=O)c3cccs3)c3ccccc3C2=O)c(C)c1	n	n	41.4	x	n	0.311
COc1cc(C(=O)Nc2nc3c(s2)Cc2ccccc2-3)cc(OC)c1OC	x	x	x	n	x	x
COc1cc(/C=C(\C#N)C(=O)c2c[nH]c3ccccc23)cc(OC)c1O	n	n	91.9	n	n	5.17
O=C(NCC1CCN(C2CCCC2)CC1)C(=O)Nc1ccc2c(c1)OCO2	x	x	x	n	x	x
COc1cccc(/C=C(/C#N)c2ccc(F)cc2)c1OCc1cccc(C(=O)O)c1	n	n	n	n	n	x
CCC(=O)N(Cc1cc(=O)[nH]c2ccccc12)c1ccccc1	n	n	n	n	n	x
COc1ccc(C=C(c2nc3ccccc3s2)c2nc3ccccc3s2)cc1O	n	n	59.7	n	n	n
Cc1[nH][nH]c(=O)c1C(c1ccc(O)c(Br)c1)c1c(C)[nH][nH]c1=O	n	n	98	n	n	0.46
Cn1c(-c2ccccc2)cnc1SCC(N)=O	n	n	n	n	n	x
CCOC(=O)c1c(C)n(Cc2ccccc2)c2ccc(OCC(O)Cn3nc(C)cc3C)cc12 (stereo unspecified)	n	n	x	n	n	x
CC(=O)N1CCN(S(=O)(=O)c2ccc(C(=O)Nc3nnc(C)s3)cc2)CC1	x	x	x	n	x	x
Cc1ccc(N2C(=O)C(Cl)=C(N3CCOCC3)C2=O)cc1Cl	n	n	73.8	n	n	u
CCOC(=O)N1CCN(C[C@H](O)COCc2ccccc2)CC1	x	x	x	n	x	x
Cc1[nH]nc2c1C(c1cn[nH]c1-c1ccc(F)cc1)C(C#N)=C(N)O2 (stereo unspecified)	n	n	65.1	n	n	17.5
CCc1cc(=O)[nH]c2nnc(SC(CC)C(=O)OC)n12 (stereo unspecified)	x	x	x	n	x	x
CC[C@@H](C)[C@H](NC(=O)OC(C)(C)C)c1nnc(S(=O)(=O)Cc2cc(C)ccc2C)o1	n	n	x	n	n	x
COC1(OC)C(/C=C/c2ccc(Cl)cc2)C(C#N)(C#N)C1(OC)OC (stereo unspecified)	n	n	73	x	n	n
N#CC1=C(N)Oc2cc(O)ccc2C1c1cccs1 (stereo unspecified)	n	n	n	n	n	x
SMILES	Mtb UGM inh	Mtb bLac sens	RecA intein inh	SSB-PriA inh	Rv3671c protease	GFP chromo cs
COc1ccc(OCc2cc(C(=O)N3CCCC(OC)C3)no2)c2ccccc12 (stereo unspecified)	n	n	35.2	n	n	30.4
CCCc1nn(-c2ccccc2)c2c1C(c1cccs1)C(C#N)=C(N)O2 (stereo unspecified)	n	n	66.6	n	n	16.5
COc1cccc(-n2nc(C#N)c(Cl)cc2=O)c1	x	x	73.4	n	x	21.1
CCOc1ccc(-c2csc(-n3nc(C)cc3NC(=O)COc3ccccc3OC)n2)cc1	x	x	x	n	x	x
CN(C)S(=O)(=O)c1ccc(-c2nnc(NC(=O)c3nc4ccccc4s3)o2)cc1	x	x	x	n	x	x
CC1CCCN(C2=C(Cl)C(=O)N(c3cccc(Cl)c3)C2=O)C1 (stereo unspecified)	n	n	70	n	n	8.7
CCCCc1ccc(NC(=O)CSCc2cc(=O)[nH][nH]2)cc1	n	n	64	n	n	17
COc1ccc([C@H](CNC(=O)C(=O)NCCC2=CCCCC2)N2CCN(C)CC2)cc1	x	x	x	n	x	x
